Measured values reported in article PMC5540273 (PLoS ONE, 2017).

Experiments:
Details in all cases: concentration: 1 μM, replicates: in singlicate; n = 1
CSNK1G1 = test system: CSNK1G1
CSNK1G2 = test system: CSNK1G2
CSNK1G3 = test system: CSNK1G3
CSNK2A1 = test system: CSNK2A1
CSNK2A2 = test system: CSNK2A2
CTK = test system: T1, CTK
T1 construct: gene MATK

DAPK1 = test system: DAPK1
DAPK2 = test system: DAPK2
DAPK3 = test system: DAPK3
DCAMKL1 = test system: T2, DCAMKL1
T2 construct: gene DCLK1

DCAMKL2 = test system: T3, DCAMKL2
T3 construct: gene DCLK2

DCAMKL3 = test system: T4, DCAMKL3
T4 construct: gene DCLK3

DDR1 = test system: DDR1
DDR2 = test system: DDR2
DLK = test system: T5, DLK
T5 construct: gene MAP3K12

DMPK2 = test system: T6, DMPK2
T6 construct: gene CDC42BPG

DMPK = test system: DMPK
DRAK1 = test system: T7, DRAK1
T7 construct: gene STK17A

DRAK2 = test system: T8, DRAK2
T8 construct: gene STK17B

DYRK1A = test system: DYRK1A
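Note: KINOMEscan kinase panel screen.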

Structure (SMILES) | %Inh (CSNK1G1) [%] | %Inh (CSNK1G2) [%] | %Inh (CSNK1G3) [%] | %Inh (CSNK2A1) [%] | %Inh (CSNK2A2) [%] | %Inh (CTK) [%] | %Inh (DAPK1) [%] | %Inh (DAPK2) [%] | %Inh (DAPK3) [%] | %Inh (DCAMKL1) [%] | %Inh (DCAMKL2) [%] | %Inh (DCAMKL3) [%] | %Inh (DDR1) [%] | %Inh (DDR2) [%] | %Inh (DLK) [%] | %Inh (DMPK2) [%] | %Inh (DMPK) [%] | %Inh (DRAK1) [%] | %Inh (DRAK2) [%] | %Inh (DYRK1A) [%]
COc1ccc(C)c(Nc2ccnc(Nc3ccc(-c4cnc[nH]4)cc3)n2)c1.Cl [GW784041] | 15 | 0 | 8 | 0 | 5 | 0 | 7 | 10 | 6 | 7 | 3 | 27 | 52 | 70 | 10 | 5 | 0 | 0 | 0 | 0
COc1cc(Nc2nccc(N3CCC(NC(=O)Nc4ccc5c(c4)OCO5)C3)n2)cc(OC)c1OC (centres unmarked) [GSK1379766] | 10 | 0 | 4 | 4 | 16 | 0 | 5 | 0 | 7 | 7 | 7 | 0 | 0 | 6 | 53 | 10 | 0 | 0 | 4 | 12
CCn1cnc2c(NCc3ccccc3)ncnc21 [SKF-96418] | 0 | 0 | 0 | 0 | 0 | 34 | 0 | 0 | 11 | 33 | 0 | 0 | 0 | 38 | 0 | 1 | 0 | 0 | 0 | 0
COc1cc(Nc2nccc(N3CCC(NS(=O)(=O)c4ccc(NC(C)=O)cc4)CC3)n2)cc(OC)c1OC [GSK1379825] | 0 | 0 | 0 | 8 | 2 | 0 | 0 | 0 | 8 | 0 | 1 | 0 | 0 | 14 | 76 | 83 | 0 | 0 | 0 | 25
CN(c1ccc2c(c1)nc(NCc1ccccc1)n2C)c1ccnc(Nc2ccc(CS(C)(=O)=O)cc2)n1.Cl [GW811603] | 0 | 4 | 0 | 16 | 8 | 5 | 13 | 0 | 0 | 0 | 0 | 99.4 | 99.5 | 100 | 14 | 0 | 9 | 0 | 0 | 5
Cl.N#CCc1ccc(Nc2nccc(Nc3ccc(Oc4ccccc4)cc3)n2)cc1 [GW639905] | 1 | 0 | 8 | 0 | 9 | 28 | 0 | 60 | 40 | 12 | 0 | 1 | 32 | 5 | 35 | 0 | 0 | 22 | 0 | 19
Cc1ccc(NC(=O)c2ccc(Cl)c(Cl)c2)cc1-c1ccc(C(=O)Nc2ccncc2)cc1 [GSK1398460] | 12 | 16 | 36 | 0 | 2 | 0 | 11 | 0 | 18 | 22 | 10 | 17 | 100 | 69 | 0 | 0 | 0 | 0 | 3 | 14
NCCC(NC(=O)c1cc(Br)c(-c2ccnc3[nH]ccc23)s1)c1ccccc1.O=C(O)C(F)(F)F.O=C(O)C(F)(F)F (centres unmarked) [GSK1307810] | 83 | 99 | 99.2 | 98.9 | 94.7 | 0 | 6 | 28 | 29 | 25 | 0 | 0 | 0 | 26 | 33 | 99.8 | 64 | 74 | 0 | 44
Nc1ncc(-c2ccc3nccc(-c4ccncc4)c3c2)cc1S(=O)(=O)N1CCCCC1 [GSK1693850] | 0 | 18 | 33 | 2 | 0 | 0 | 11 | 26 | 30 | 15 | 0 | 0 | 2 | 12 | 42 | 15 | 0 | 0 | 5 | 8
Cc1ccc(O)cc1Nc1ccnc2ccc(C(C)(C)C)cc12 [GW856805] | 19 | 5 | 0 | 1 | 7 | 21 | 13 | 8 | 7 | 2 | 18 | 0 | 40 | 60 | 0 | 5 | 3 | 12 | 0 | 0
